Several values for one entry are separate records, joined by “and”; a condition that tells them apart may be missing. Identical values can stand only once. Inconclusive results are not listed. The source holds several records for some structures; these can differ, active in one and inactive in another. Activity calls are given as the source filed them. Unless noted, the call rests on the fitted dose curve; in most records, active means well fitted curve in the direction sought with a large enough effect in the repeat runs; inconclusive means weak or mixed curves; inactive means no such curve, though single readings can be large; an effect the other way counts as inactive or inconclusive.
Columns and labels:
[1] = qHTS assay to identify small molecule antagonists of the glucocorticoid receptor (GR) signaling pathway - cell viability counter screen (AID 720693); further: nearly all actives have a fitted effect of over 55% in size; further: potency means the concentration at half of the fitted maximal effect
[2] = qHTS assay for identifying genotoxic compounds that show differential cytotoxicity against isogenic chicken DT40 cell lines with known DNA damage response pathways - wild type cell line (AID 743012); further: nearly all actives have a fitted effect of over 60% in size; further: potency means the concentration at half of the fitted maximal effect
Summary of the method: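 Using parental DT40 (300 cells/well), compounds delivered in DMSO incubate 40 h at 37 C/5% CO2. CellTiter-Glo reagent then stands 30 min at room temperature, and luminescence gives cell viability.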

[3] = qHTS assay for identifying genotoxic compounds that show differential cytotoxicity against isogenic chicken DT40 cell lines with known DNA damage response pathways - Rev3 mutant cell line (AID 743014); further: nearly all actives have a fitted effect of over 55% in size; further: potency means the concentration at half of the fitted maximal effect
[4] = qHTS assay for identifying genotoxic compounds that show differential cytotoxicity against isogenic chicken DT40 cell lines with known DNA damage response pathways - Rad54/Ku70 mutant cell line (AID 743015); further: nearly all actives have a fitted effect of over 60% in size; further: potency means the concentration at half of the fitted maximal effect
[5] = qHTS assay to identify small molecule antagonists of the androgen receptor (AR) signaling pathway - cell viability counter screen (AID 743033; further: nearly all actives have a fitted effect of over 45% in size; further: potency means the concentration at half of the fitted maximal effect)
[6] = target: Androgen receptor (Homo sapiens) (UniProt P10275); experiment: qHTS assay to identify small molecule antagonists of the androgen receptor (AR) signaling pathway (AID 743035; active means well fitted inhibition curve with a large enough effect in the signal ratio in the repeat runs, not every such curve was filed as active; the % refers to the signal ratio; further: potency means the concentration at half of the fitted maximal effect)
Summary of the method: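 Using qHTS, AR-UAS-bla GripTite HEK293 cells received compound, then R1881, and were cultured 16 h at 37C/5% CO2 before a 2 h room-temperature LiveBLAzer B/G FRET substrate step and fluorescence measurement.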

[7] = target: Androgen receptor (Homo sapiens) (UniProt P10275); experiment: qHTS assay to identify small molecule agonists of the androgen receptor (AR) signaling pathway using the MDA cell line (AID 743040; further: nearly all actives have a fitted effect of over 20% in size)
Summary of the method: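 After a 5 h incubation at 37C and 0% CO2, MDA-kb2 reporter cells were dosed with compounds in DMSO and kept 16 h under the same conditions. Luciferase activity was then read as luminescence with ONE-Glo.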

[8] = qHTS assay to identify small molecule antagonists of the androgen receptor (AR) signaling pathway using the MDA cell line - cell viability counter screen (AID 743041; further: nearly all actives have a fitted effect of over 45% in size; further: potency means the concentration at half of the fitted maximal effect)
Summary of the method: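 R1881-driven MDA-kb2 AR-luc cells, 3,000/well, were dosed with library compounds for 16 h; cell health came from CellTiter-Fluor fluorescence in the reporter wells.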

[9] = target: Androgen receptor (Homo sapiens) (UniProt P10275); experiment: qHTS assay to identify small molecule antagonists of the androgen receptor (AR) signaling pathway using the MDA cell line (AID 743042; further: nearly all actives have a fitted effect of over 55% in size; further: potency means the concentration at half of the fitted maximal effect)
Summary of the method: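 Antagonist mode: compounds plus R1881 agonist added to MDA-kb2 AR-luc cells, incubated 16 h at 37C. Luciferase reporter luminescence quantified, with multiplexed CellTiter-Fluor readout for cell viability.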

[10] = target: Androgen receptor (Homo sapiens) (UniProt P10275); experiment: qHTS assay to identify small molecule agonists of the androgen receptor (AR) signaling pathway (AID 743036; active means well fitted activation curve with a large enough effect in the signal ratio in the repeat runs, with a control signal flat, not every such curve was filed as active; the % refers to the signal ratio)
Summary of the method: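 Activation was read as beta-lactamase FRET signal from LiveBLAzer B/G substrate, added for 2 h at room temperature. Before that, GeneBLAzer AR-UAS-bla GripTite (HEK293) cells had 16 h compound exposure at 37C.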

Measured: Potency

Sequence of Androgen receptor (Homo sapiens) (P10275 whole entry, looked up): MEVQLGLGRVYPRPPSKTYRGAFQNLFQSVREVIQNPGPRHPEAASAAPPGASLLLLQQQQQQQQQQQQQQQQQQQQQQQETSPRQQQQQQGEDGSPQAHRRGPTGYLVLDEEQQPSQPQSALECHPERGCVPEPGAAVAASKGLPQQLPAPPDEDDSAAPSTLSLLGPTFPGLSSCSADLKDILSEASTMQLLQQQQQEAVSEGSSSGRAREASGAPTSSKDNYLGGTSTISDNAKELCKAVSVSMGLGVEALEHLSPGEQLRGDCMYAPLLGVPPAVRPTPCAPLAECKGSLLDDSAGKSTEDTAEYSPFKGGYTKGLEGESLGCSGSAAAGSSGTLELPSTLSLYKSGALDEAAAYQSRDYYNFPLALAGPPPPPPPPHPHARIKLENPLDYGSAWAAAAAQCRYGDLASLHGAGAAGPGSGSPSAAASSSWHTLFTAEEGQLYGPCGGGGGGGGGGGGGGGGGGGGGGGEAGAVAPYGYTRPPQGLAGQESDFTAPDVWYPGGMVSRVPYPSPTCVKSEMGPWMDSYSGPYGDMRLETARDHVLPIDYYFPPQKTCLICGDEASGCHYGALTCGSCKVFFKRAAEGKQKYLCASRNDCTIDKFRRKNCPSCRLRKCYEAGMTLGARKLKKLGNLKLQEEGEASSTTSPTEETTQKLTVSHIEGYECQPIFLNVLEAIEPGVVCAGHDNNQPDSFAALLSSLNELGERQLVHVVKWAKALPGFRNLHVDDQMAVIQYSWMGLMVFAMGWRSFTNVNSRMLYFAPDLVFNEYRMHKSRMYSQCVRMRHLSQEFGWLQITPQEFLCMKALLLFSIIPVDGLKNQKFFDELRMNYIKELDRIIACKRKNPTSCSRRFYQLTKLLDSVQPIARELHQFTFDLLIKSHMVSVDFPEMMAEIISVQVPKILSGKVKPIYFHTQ

CC(N)=O
inactive: [1] | [2] | [3] | [4] | [5]

Nc1cc(Cl)c(-c2cc(Cl)c(N)cc2Cl)cc1Cl
active: [1] 54.9 µM and 49 µM | [2] 5.44 µM and 4.86 µM | [3] 2.43 µM and 5.45 µM | [4] 2.73 µM and 4.33 µM | [5] 43.6 µM and 49 µM | [6] 21.9 µM and 17.4 µM | [8] 61.1 µM | [9] 54.4 µM and 68.6 µM
inactive: [7]

COC(=O)[C@H]1[C@H]2C[C@@H]3c4[nH]c5cc(OC)ccc5c4CCN3C[C@H]2C[C@@H](OC(=O)c2cc(OC)c(OC)c(OC)c2)[C@@H]1OC
active: [2] 13.3 µM and 17.7 µM | [3] 18.8 µM and 25 µM | [4] 18.8 µM and 24.3 µM and 22.3 µM
inactive: [1]
inactive and 21.8 µM (active): [5]

CC1COC(=O)O1 (configuration not stated)
not listed: [8]
inactive: all other assays above

CO[Si](OC)(OC)c1ccccc1
inactive: [1] | [2] | [3] | [4] | [5]

CCCCCCCCCCCC[N+](C)(C)C
active: [1] 24.5 µM and 17.4 µM and 38.9 µM | [2] 861 nM and 243 nM and 217 nM | [3] 432 nM and 137 nM and 217 nM | [4] 543 nM and 217 nM | [5] 48.9 µM and 49 µM and 38.9 µM

CC(=O)CC(C)=O
inactive: [1] | [2] | [3] | [4] | [5] | [8]

COC(c1ccccc1)(c1ccccc1)[C@H](Oc1nc(C)cc(C)n1)C(=O)O
inactive: [1] | [2] | [3] | [4] | [5] | [8]

Cc1scc2c1N(C(=O)CN1CCN(C)CC1)c1ccccc1NC2=O
inactive: [1] | [2] | [3] | [4] | [5] | [8]

CNCCC(Oc1ccc(C(F)(F)F)cc1)c1ccccc1 (configuration not stated)
inactive: [1]
active: [2] 5.31 µM and 9.56 µM | [3] 6.68 µM and 6.03 µM | [4] 6.68 µM and 8.52 µM | [5] 48.4 µM | [8] 27.8 µM and 53.8 µM

From PubChem BioAssay (Tox21)
